# Shown are actives, neighbours in structure and some others; about 19% of the full set was active somewhere.
# IL1B secr inh = qHTS for Inhibitors of Inflammasome Signaling: IL-1-beta AlphaLISA Primary Screen | AID 743279, 2014 | THP-1 LPS/ATP IL-1B secretion, AlphaLISA, 16 h; active compounds read low | 360,000 tested, 4.7% active | activity change, % at 57.5 µM; in the data active means activity change below about -50%; inconclusive means mostly about -30% to -49%
#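 Secreted IL-1B measured by AlphaLISA bead assay after 16 h compound exposure of THP-1 cells; compounds (final up to 57.5 uM) added 1 h before LPS (250 ng/mL) and ATP (1.25 mM) stimulation; lower signal means less secretion.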
# Chronic BCR inh = qHTS Assay to Find Inhibitors of Chronic Active B-Cell Receptor Signaling. 340,000 tested, 0.05% active. ABC-DLBCL IkBa-CBG/CBR reporter, luminescence ratio, 4 h. Potency, µM (doses to about 46.1 µM), most hits filed as inhibitors. AID 493014, 2011; active means well fitted inhibition curve with a large enough effect in the signal ratio, with a control signal flat, not every such curve was filed as active; inconclusive means small, poorly fitted or top-dose-only effect, or effect the other way, or a change in a side signal; the % refers to the signal ratio
#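 Concentration-response series (up to 46 uM) were applied to TMD8 dual-reporter cells for 4 h at 37C with doxycycline. Green/red ratio, after filter-overlap correction, defined %Activity; red signal alone was normalised to basal cells and zero luminescence.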
# MCF10A rereplic = A quantitative high throughput screen for small molecules that induce DNA re-replication in MCF 10a normal breast cells | Potency, µM (titrated, usually from 46.1 µM), usual class: activators | 350,000 tested, 2.9% active | MCF 10A DNA re-replication, Hoechst nuclear intensity, 48 h; further: nearly all actives have a fitted effect of over 50% in size
# TDP1 cell noCPT = qHTS for Inhibitors of human tyrosyl-DNA phosphodiesterase 1 (TDP1): qHTS in cells in absence of CPT | DT40 Tdp1-/- hTDP1 cells, no CPT, ATP luminescence, 48 h | Potency, µM (series often up to 46.2 µM), hits mostly inhibitors | 420,000 tested, 15% active | AID 686978, 2013; further: nearly all actives have a fitted effect of over 55% in size
#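 Growth of hTDP1-complemented DT40 Tdp1-knockout cells is measured by ATP luminescence after at least 48 hr compound exposure at 37 °C, with DMSO substituting for the 20 nM CPT used in the parallel screen.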
# SW480 rereplic = A quantitative high throughput screen for small molecules that induce DNA re-replication in SW480 colon adenocarcinoma cells; SW480 DNA re-replication, Hoechst DNA content imaging, 48 h; Potency, µM (series often up to 46.1 µM), usual class: activators; 340,000 tested, 1.8% active; further: nearly all actives have a fitted effect of over 55% in size
#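 250 cells/well; 23 nL cpd via pin tool; 48 hr, 37 C, 5% CO2; Hoechst 40 min; imager read of total nuclear intensity, ex 405/em 500-530 nm.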
# DT40 TDP1 CPT = qHTS for Inhibitors of human tyrosyl-DNA phosphodiesterase 1 (TDP1): qHTS in cells in presence of CPT | chicken DT40 Tdp1-/-;hTDP1 cells + 20 nM CPT, ATP luminescence, 48 h | Potency, µM (top dose mostly 46.2 µM), most hits filed as inhibitors | 420,000 tested, 12% active | AID 686979, 2013; further: nearly all actives have a fitted effect of over 55% in size
#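 Chicken DT40 Tdp1-/- cells complemented with human TDP1, 400 cells/well, exposed to compounds plus 20 nM camptothecin for at least 48 h at 37 C; viability read as ATP content by CellTiter-Glo luminescence.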
# Hits are given with their value; 0 = inactive; ? = inconclusive; - = no result given; ! = a repeat was not active; [ ] = remark or other dose. Unless noted, the call rests on the fitted dose curve; in most records, active means well fitted curve in the direction sought with a large enough effect; inconclusive means small, poorly fitted or top-dose-only effect, or another doubt; inactive means no such curve, though single readings can be large; an effect the other way counts as inactive or inconclusive.
SMILES,IL1B secr inh,Chronic BCR inh,MCF10A rereplic,TDP1 cell noCPT,SW480 rereplic,DT40 TDP1 CPT
COc1ccc(NC(=O)COc2ccccc2Cc2ccccc2)cc1S(=O)(=O)N1CCOCC1,0,0,0,?,0,?
O=C(CN1Cc2ccccc2OC(c2ccsc2)C1)N1CCN(Cc2ccc3c(c2)OCO3)CC1 (stereo not given),-,-,-,23.1µM,-,0[9.04 µM]
COc1cccc(S(=O)(=O)N(C)C[C@@H]2Oc3cc(C#CCN(C)C)ccc3S(=O)(=O)N([C@H](C)CO)C[C@@H]2C)c1,0,-,-,?,-,0
COc1cc(NC(=O)c2ccc(-c3cccnc3)c3ccoc23)cc(OC)c1OC,0,-,-,6.5µM,-,13µM
O=C(NCc1ccccc1)c1cc(C2CCCCN2C(=O)c2cccs2)on1 (stereo not given),0,-,-,?,-,18µM
Cc1nc(N2CCCCC2)sc1C(=O)c1ccc(SCCO)c([N+](=O)[O-])c1,-54,0,?,18µM,0,?
O=C(CSc1nc2c([nH]c3ccccc32)c(=O)n1-c1cccc(Cl)c1)N1CCOCC1,0,?,?,14.6µM!,?,18.4µM!
O=C(N/N=C/c1c[nH]c2ccccc12)c1ccn(Cc2ccc(Cl)cc2Cl)n1,0,?,?,?,0,0
COc1ccc(NC(=O)c2ccco2)cc1NC(=O)c1cccc(C)c1OC,-,-,-,11.6µM,-,20.6µM
Cc1oc(S(=O)(=O)N2CCCCC2)cc1NC(=O)Nc1ccc(Cl)cc1,0,0,0,16.4µM,0,16.4µM
COc1ccc(C(=O)NCc2ccncc2)cc1S(=O)(=O)NCc1ccc(Cl)cc1,0,0,0,0,0,0
CNC(=O)c1ccc2cc(OC)c(OC)cc2c1,?,-,-,0,-,0
COc1ccccc1NC(=O)NC1(C(=O)N2CCN(C)CC2)CCCCC1,0,0,0,0,0,0
COc1ccc(C(=O)Nc2ccc(C(=O)OCC(=O)c3ccccc3)cc2)cc1,0,0,0,0,0,0
COc1ccccc1C(=O)Nc1nnc(-c2ccc3c(c2)CCCC3)o1,-63,?,0,23µM,0,?
O=C(c1ccccc1)C1CN(c2ccccc2)CC1c1ccc(Cl)cc1 (stereo not given),0,0,0,16µM,0,?
COC(=O)c1ccc(S(=O)(=O)c2ccc(Cl)cc2)c(N)c1,0,0,?,?,0,?
O=C(O)c1cccc(NC(=S)NC(NC(=O)c2cccc([N+](=O)[O-])c2)C(Cl)(Cl)Cl)c1 (stereo not given),0,0,0,0,0,0
COc1cccc(-c2nc(SCc3ccc(C)cc3)n3[nH]c(=O)cc3n2)c1,-,-,-,16.4µM,-,18.4µM
CN(C)c1nc(-c2ccccn2)nnc1-c1ccccc1,0,0,0,15µM,?,10µM
CCCNC(=O)c1cccc(C(F)(F)F)c1,0,?,0,0,0,0
C=C(C)Cn1c(N2CCN(c3ccc(OC)cc3)CC2)nc2c1c(=O)n(C)c(=O)n2C,0,0,0,13µM,0,16µM
O=C(Nc1c2c(nn1-c1cccc(Cl)c1)CS(=O)(=O)C2)c1ccco1,0,0,0,0,0,0
COc1cccc(CC(NC(C)=O)C(=O)NC2CCN(C(=O)c3ccc(Cl)cc3)CC2)c1OC (stereo not given),0,0,0,0,0,0
O=C(c1n[nH]c2ccccc12)N1CCN(S(=O)(=O)c2ccc(Cl)cc2)CC1,0,0,0,18µM,0,?
SMILES,IL1B secr inh,Chronic BCR inh,MCF10A rereplic,TDP1 cell noCPT,SW480 rereplic,DT40 TDP1 CPT
CCCNC(=O)c1cc(C2CCCCN2S(=O)(=O)c2ccccc2)on1 (stereo not given),0,-,-,?,-,0
Cc1ccc(C(=O)OCC(=O)NCc2cccs2)cc1S(=O)(=O)N1CCOCC1,0,?,0,0,0,0
NCCC1CN(C(=O)OCc2ccccc2)c2ccccc21 (stereo not given),0,-,0,5.2µM,10µM,5.8µM
COc1ccc(C(=O)NCc2ccc(F)cc2)cc1S(=O)(=O)N1CCCC1,0,0,0,0,0,0
Cn1cc([N+](=O)[O-])c(C(=O)N/N=C/c2ccc3c(c2)OCO3)n1,0,0,0,0,0,0
CCCCN(C)CC(O)Cn1cc(/C=C/C(=O)c2ccc(Br)cc2)c2ccccc21 (stereo not given),-,-,-,5.2µM,-,6.5µM
CCC(=O)Nc1cccc(-c2nc3ccccc3o2)c1,0,0,0,0,0,0
COc1ccc(-c2c(-c3cc(OC)cc(OC)c3)n(C)c3ccc(-c4cnc(OC)nc4)cc23)cc1,0,0,0,18.4µM,0,20.6µM
COc1ccc(Cl)cc1N(CC(=O)NCCSCc1ccccc1)S(C)(=O)=O,0,0,0,0,0,0
CCOc1ccc(Cl)cc1-c1cc(C(=O)NCc2cccc(C(F)(F)F)c2)[nH]n1,0,-,-,13µM,-,10µM
COc1cc(NC(=O)c2ccc(-c3cn[nH]c3)c3ccoc23)cc(OC)c1OC,-74,-,-,13µM,-,12µM
CC[N+](CC)(CC#Cc1ccccc1)CC#Cc1ccccc1,-81,?,0,2.1µM,0,2.6µM
Cc1ccc(CSC2=NCCN2C(=O)c2ccc([N+](=O)[O-])cc2)cc1,0,?,0,0,0,0
OC(COc1cccc2ccccc12)CN1CCN(c2ccccc2)CC1 (stereo not given),0,0,0,?,0,18µM
COc1ccc(CNC(=O)CC(C)n2nc(C)cc2C)cc1 (stereo not given),-,-,-,0,-,0
O=C(CN1CCOCC1)Nc1ccc(Cl)c(Cl)c1,0,?,0,0,0,0
CSc1ccc(CCNC(=O)c2ccc3c(c2)nc2n3CCCCC2)cc1,-,-,-,16.4µM,-,0
COc1ccc(NC(=O)COc2ccc(-n3cnnn3)cc2)cc1OC,0,0,0,23µM,0,?

# Screens from PubChem.
